# PubChem BioAssay (NCI)
# The panel holds about 79,000 compounds, 15% with a hit somewhere; the sample as a whole holds those more often. A number with no mark means an inactive call. Active and inactive are the calls of the source. Cut-off read from the data, not from the text of the source: active = growth inhibition above about 70%; inactive = the rest.
# Assays:
# [1] = NCI Yeast Anticancer Drug Screen. Data for the mec2-1 strain (AID 157); details: S. cerevisiae mec2-1 strain, at 50.0 µM, stronger effect = higher value
# Summary of the method: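 Each compound was tested on mec2-1 yeast, a strain altered in DNA damage repair or cell cycle control. Growth inhibition is reported relative to vehicle.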
# [2] = NCI Yeast Anticancer Drug Screen. Data for the sgs1 mgt1 strain (AID 161);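 note: 0% = growth of cultures given vehicle only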; details: S. cerevisiae sgs1 mgt1 strain, at 50.0 µM, stronger effect = higher value
# Summary of the method: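 Genetically altered yeast, compound exposure, growth inhibition relative to vehicle.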
# [3] = NCI Yeast Anticancer Drug Screen. Data for the cln2 rad14 strain (AID 165);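 note: 0% = growth equal to vehicle treated cultures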; details: S. cerevisiae cln2 rad14 strain, at 50.0 µM, stronger effect = higher value
# Summary of the method: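 Test compounds were added to cln2 rad14 yeast cultures; inhibition of growth was then determined by comparison with vehicle treatment.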
# [4] = NCI Yeast Anticancer Drug Screen. Data for the bub3 strain (AID 167); details: S. cerevisiae bub3 mutant strain, at 50.0 µM, stronger effect = higher value
# Summary of the method: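 Steps: expose the mutant yeast strain to compound; grow alongside vehicle-treated cultures; measure growth; express inhibition against the vehicle cultures.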
# [5] = NCI Yeast Anticancer Drug Screen. Data for the mlh1 rad18 strain (AID 175); details: S. cerevisiae mlh1 rad18 strain growth inhibition; at 50.0 µM; stronger effect = higher value
# Summary of the method: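 Inhibition values reflect reduced growth of mutant yeast versus vehicle-treated controls following compound exposure; the mutations affect DNA damage repair.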
SMILES,growth inhibition [1],growth inhibition [2],growth inhibition [3],growth inhibition [4],growth inhibition [5]
CCC1(O)C(=O)c2ccccc2N(c2ccccc2)C1=O (stereo not given),3.7%,4%,-5.85%,8.3%,18.2%
COc1ccc2c(c1)CCC1=C2CCC(C(=O)O)C1(C)C(=O)O (stereo not given),-3%,9.25%,4.15%,-4.25%,-25.4%
NC(=O)CCC(NS(=O)(=O)c1ccc(NC(=O)c2ccccc2)cc1)C(=O)O (stereo not given),-4.1%,-22.9%,19.6%,-5.7%,-1.95%
O=S1(=O)C=C(N2CCCCC2)c2ccccc21,2.05%,-4%,-13.3%,-52%,11.8%
Nc1nc2c(ncn2C2C=CC(CO)C2)c(=O)[nH]1 (stereo not given),12.5%,3.9%,10.4%,-2.1%,4.25%
OC1CC2CCCCC2CC1c1ccccc1 (stereo not given),3.1%,-15.3%,-0.05%,27.4%,33.5%
CSC1=Nc2cc3c(cc2C(=O)N2C[C@H](O)CC12)OCO3 (stereo not given in full),-25.5%,-10.9%,-34.2%,-10.8%,-6.3%
N#Cc1c(-c2ccccc2)cc(-c2cccs2)c(C#N)c1N,4%,7.85%,-35.3%,12.8%,21.1%
CC(=O)Nc1nc(Cl)c2ncn(C3CCCO3)c2n1 (stereo not given),-4%,-9.35%,,0.6%,2.25%
Nc1nc(N)nc(-c2ccccc2NS(=O)(=O)c2ccc([N+](=O)[O-])cc2)n1,21.8%,6.2%,3.45%,11.2%,38.4%
COc1ccc(C2OC3=Nc4ccccc4NC3C2=O)cc1OC (stereo not given),16.3%,20.7%,5.25%,15.3%,16.4%
CC(=O)[O-].Cc1ccnc(NS(=O)(=O)c2ccc(N=Cc3ccccc3[O-])cc2)n1.Cc1ccnc(NS(=O)(=O)c2ccc(N=Cc3ccccc3[O-])cc2)n1.[Cu+2],,2.6%,19.1%,11.1%,34.4%
FC1(F)SC2c3ccccc3CC2C1(F)F (stereo not given),6.15%,7.75%,-47.2%,8.35%,9.95%
COc1cc2c(cc1OC)[C@H]1C(COC(=O)c3ccccc3)CSC(=Nc3ccccc3)N1CC2 (stereo not given in full),17.6%,,49.8%,36.9%,22.3%
COC(=O)C1CCCN1C(c1ccccc1)(c1ccccc1)c1ccccc1 (stereo not given),-2.2%,-11.5%,-2.15%,2.45%,-23.5%
S=C1NC(c2ccccc2)Nc2ccccc21 (stereo not given),15.9%,-5.5%,-40.3%,-12.9%,3.75%
N#Cc1nc(Nc2ccc([N+](=O)[O-])cc2)sc1N,33.8%,31.1%,36.2%,19.9%,22.4%
O=S(=O)(O)c1ccc[n+]([O-])c1,15.4%,-0.05%,39.5%,9.1%,-8.2%
CCCC1(C)COC(/C=C/c2ccccc2)OC1 (stereo not given),-9.7%,-8.3%,-1.85%,-8.2%,8.4%

SMILES,growth inhibition [1],growth inhibition [2],growth inhibition [3],growth inhibition [4],growth inhibition [5]
C=CCOC(=O)CCCCC(=O)OCC=C,4.15%,3.65%,6.1%,19.9%,0.1%
C=CCOC(=O)c1c(Cl)c(Cl)c(Cl)c(Cl)c1C(=O)O,7.85%,29.1%,25.9%,14.1%,23.9%
CCCCOC(=O)NCNC(=O)OCCCC,-7.1%,-2.1%,-15%,1.6%,14.9%
COc1ccc(C(C#N)C(=O)C(=O)Nc2ccc(Cl)cc2C)cc1OC (stereo not given),17.9%,24.6%,-14.2%,2.65%,16.9%
CC(C)=CCNc1nc(Cl)nc2nc[nH]c12,-8%,-59%,-14.5%,-19.4%,-67.7%
O=C(/C(=C/c1ccc(Cl)cc1)c1ccccc1)c1ccccc1,,6.45%,13.9%,-21.1%,-2.75%
CCCCOc1ccc(Nc2c(C(=O)OCC)cnc3cc4c(cc23)OCO4)cc1,-9%,-0.25%,8.2%,-3.45%,-9.4%
COC(=O)/C=C(\S/C=C(/c1ccccc1)N1CCn2c(C(=O)c3ccccc3)c(C(=O)OC)c(C(=O)OC)c21)C(=O)OC,32.6%,43.8%,11.4%,54.1%,15.2%
Cc1cccc(C)c1NC(=O)CCC/C(CC(=O)c1ccc(F)cc1)=N\NC(=O)C(=O)NN,2.7%,2.4%,-32.1%,-4.9%,19.8%
CCC(CCC(C)C)(SCC(N)=O)C(=O)O (stereo not given),-5.15%,-26%,-39.3%,0.2%,-38%
CC(C)N1C(=O)c2ccccc2C1=O,22.1%,14.7%,19.8%,15.1%,14.3%
CCOC(=O)c1cnc2[nH]ccn2c1=O,-43.3%,-4.45%,10.3%,,-8.75%
C=CC(=O)OCCC#N,18.8%,1.3%,2.8%,15.1%,5.45%
O=P(OCCCl)(OCCCl)C(c1ccccc1)(c1ccccc1)c1ccccc1,35.7%,72.6% (active),36.9%,38.5%,65.2%
CC1(C)COC(c2ccc(Cl)cc2)OC1,14.6%,4.3%,-12.5%,19.5%,26.1%
Cc1ccc(CCS(=O)(=O)N=[N+]=[N-])cc1,-11.8%,-8.95%,-53.8%,-20%,-3.4%
COc1ccc2cc1Oc1ccc(cc1)CC1=NCCc3cc(OC)c(OC)c(c31)Oc1cc3c(cc1OC)CCN(C)C3C2 (stereo not given),-14.6%,-12.4%,4.5%,3.15%,9.4%
COC(=O)C1C(C)(C(=O)OC)N=NC1(c1ccccc1)c1ccccc1 (stereo not given),-1.05%,-7.55%,16%,19.8%,-3.4%
O=c1c2ccccc2[nH]c2ccc(O)cc12,-7.95%,4.8%,-3.25%,3.2%,16.4%
